Screening results: PubChem BioAssay, Broad Institute
MITF TRPM1 inh: MITF TRPM1 promoter inhibition in SK-MEL-5 cells; hit rate 0.83% among 330,000; SK-MEL-5 TRPM1 promoter luciferase, 24 h; inhibition, % at 12.5 µM;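 active = mean inhibition across replicates of 60% or more, whatever share of single replicates reaches that level; inconclusive = some that reach 60%, reason not given; inactive = mean inhibition across replicates below 60%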
Wnt act: Wnt/beta-catenin pathway activation | Wnt/beta-catenin reporter cell assay, activator, plate reader | activation, % at 9.35 µM | hit rate 1.2% among 300,000; in the data active = activation above about 30%, passing the limit was not always enough; inconclusive = no clear call, values can overlap the other calls;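 note: 0% = neutral control wells and 100% = positive control wells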
C2C12 statin: suppression of simvastatin myotoxicity; C2C12 myotubes + simvastatin, ATP luminescence, 48 h; scaled: DMSO 0, geranylgeraniol control 100; rescue of ATP level, % at 7.49 µM; hit rate 0.78% among 330,000; AID 602340;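 active = mean ATP rescue above about 67%, or every replicate alone reaching that limit, limit read from the data, passing the limit was not always enough; inconclusive = no clear call, values can overlap the other calls; inactive = mean under the limit and some replicate under it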;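 note: myotubes were challenged with 10 µM simvastatin during compound exposure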
LMP1 NFkB inh: inhibitors of Epstein-Barr LMP1-induced NF-kappaB reporter; inhibition, % at 12.5 µM; AID 504558; LMP1-induced NF-kappaB luciferase reporter cells, luminescence; hit rate 0.69% among 350,000; in the data active = inhibition above about 41%; inconclusive = no clear call, values can overlap the other calls;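 note: 0% = neutral control wells and 100% = reference inhibitor control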
esBAF inh: inhibitors of esBAF chromatin remodeling in mouse ES cells | Bmi1-luciferase knock-in reporter, 24 h; 100% = twice the neutral-well signal | reporter increase, % at 12.5 µM | hit rate 2% among 350,000 | AID 602393; in the data active = activation above about 40%; inconclusive = no clear call, values can overlap the other calls;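 note: 0% = median of the plate's neutral control wells and 100% = double that signal; a rise in the Bmi1 reporter signal indicates esBAF inhibition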
MITF TRPM1 HTS: MITF TRPM1 promoter activation in melanoma cells | activation, % at 12.5 µM | hit rate 0.75% among 300,000 | AID 588334 | SK-MEL-5 TRPM1-promoter luciferase, 24 h; % of positive control, neutral wells = 0;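 active = mean activation of at least 80% with every replicate also reaching 80%; inconclusive = mean reaches 80% but some replicate falls short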;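 note: 0% = neutral control wells and 100% = parthenolide positive control wells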
An asterisk follows results filed as active; ? = inconclusive; / = no result given. This is a sample that favours compounds with a hit; in the whole collection about 4% have one here.

SMILES | MITF TRPM1 inh | Wnt act | C2C12 statin | LMP1 NFkB inh | esBAF inh | MITF TRPM1 HTS
COC(=O)Cn1c2ccccc2c2nc3ccccc3nc21 | -26 | 2 | -5 | -13 | 50* | 30
O=C(NC1CCCCCCC1)c1cc(COc2ccc3ncccc3c2)on1 | 23 | -4 | / | 49* | / | -23
COc1cccc(NC(=O)N(C)C[C@@H]2Oc3ncc(C#Cc4ccc(F)cc4)cc3C(=O)N([C@@H](C)CO)C[C@H]2C)c1 | / | / | 72* | / | 7 | /
c1ccc2c(c1)CCN(Cc1nnnn1Cc1ccc3c(c1)OCO3)C2 | -3 | / | 125* | 1 | -1 | 4
CCCN1CCN(CCCNC(=O)c2ccc3nc(N4CCCCC4)sc3c2)CC1 | -22 | -1 | -3 | -38 | 77* | 22
CC1=C(C(=O)c2ccccc2)C(c2ccc(OC(F)F)cc2)NC(=S)N1 (stereo not drawn) | 4 | -3 | 11 | 0 | 17 | -2
COC(=O)c1cc(NC(=O)c2c(Cl)cnn2C)cc(C(=O)OC)c1 | 4 | -4 | / | -5 | / | -4
O=C(NCC(c1cccnc1)N1CCN(c2ccc(F)cc2)CC1)c1ccc2c(c1)OCO2 (stereo not drawn) | 1 | / | 121* | 13 | -1 | 0
CN(CCNC(=O)C1CCN(S(=O)(=O)N2CCOCC2)CC1)CCc1ccccc1 | -2 | / | -1 | 41* | 6 | 5
Cc1cc(C(=O)NC2CCCc3c2cnn3-c2ccc(C)c(C)c2)n(C)n1 (stereo not drawn) | 40 | 1 | -16 | 32 | -24 | -39
Cc1oc2c(c1C(=O)c1ccc(Cl)cc1)C(=O)C(=O)c1ccccc1-2 | 1 | / | / | 90* | / | 1
CCOC(=O)c1ccccc1NC1c2ccccc2C(=O)N1c1cc(C)ccn1 (stereo not drawn) | / | -4 | -8 | -12 | -6 | /
O=C(c1ccc2c3n(nc2c1)-c1ccccc1CO3)N1CCCCC1 | -19 | 20 | -256 | 12 | 5 | 20
COC(=O)c1ccc(NC(=O)Nc2ccc(OC)c(OC)c2)cc1 | 14 | / | / | -14 | / | -12
C=CCn1c(C)cc(-c2csc(NC(=O)C3=COCCO3)n2)c1C | -118 | -14 | -3 | -23 | / | 120*
C[C@H](NC(=O)C[C@H]1C[C@H]2c3cc(N(C)C)ccc3O[C@H]2[C@H](CO)O1)c1ccccc1 | / | / | -2 | / | -1 | /
CCNC(=S)NNC(=O)c1cccn(Cc2ccc(Cl)cc2Cl)c1=O | -1 | -4 | 82* | 1 | -6 | 1
Cc1nnc(SCC(=O)N/N=C/c2cn(-c3ccccc3)nc2-c2ccccc2)n1-c1ccccc1 | -22 | / | -2 | 8 | 63* | 28
O=C(Nc1ccccc1N1CCN(C(=O)c2ccccc2)CC1)c1ccc([N+](=O)[O-])o1 | 62* | 1 | 11 | 3 | 5 | -61
C/C(=N\NC(=O)c1nnn(-c2nonc2N)c1CN(C)c1ccccc1)c1cccnc1 | 5 | 34* | -18 | 0 | -6 | -1
O=[N+]([O-])c1cccc(N/N=C/c2ccc(N3CCOCC3)cc2)c1 | -123 | 13 | -8 | -22 | 66* | 127*
NC(=O)CC(NC(=O)c1ccc(Br)cc1)c1ccc(NCc2ccc(F)cc2)c([N+](=O)[O-])c1 (stereo not drawn) | 4 | 1 | -4 | -1 | 1 | -2
C/C(=N\N=C1/NC(=O)C(C)S1)c1ccco1 (stereo not drawn) | -10 | 1 | -8 | -3 | 4 | 11
Cc1[nH]c2ccc(C(=O)Nc3ccncc3)cc2c1C | -5 | 1 | -14 | 10 | 12 | 8
Cc1ccc(NC(=S)N/N=C/c2ccc(OCCC(C)C)cc2)c(C)c1 | 1 | 3 | 3 | 3 | 2 | 1
SMILES | MITF TRPM1 inh | Wnt act | C2C12 statin | LMP1 NFkB inh | esBAF inh | MITF TRPM1 HTS
C[C@H](CO)N1C[C@H](C)[C@H](CN(C)C(=O)NC2CCCC2)Oc2cc(/C=C/c3ccccc3)ccc2S1(=O)=O | / | / | 11 | / | 4 | /
CC(C)/C=C1\CCc2c([nH]c3ccccc23)C1=O | -27 | 10 | / | -14 | / | 29
CCCCCCCCCCCCCCCCn1cc[n+](C)c1 | 70* | -8 | / | 5 | / | -68
CCCc1cc(C(N)=O)c(NC(=O)c2ccco2)s1 | -37 | 41* | 2 | -9 | 26 | /
CCCCC1C(=O)N(c2ccccc2)N(c2ccc(O)cc2)C1=O (stereo not drawn) | 96* | 1 | -130 | 55* | -20 | -96
CNC[C@@H]1Oc2ccc(NC(=O)Nc3c(C)noc3C)cc2CC(=O)N([C@H](C)CO)C[C@@H]1C | / | / | -8 | / | 6 | /
CCN1CCN(C2=C(NS(=O)(=O)c3ccc(NC(C)=O)cc3)C(=O)c3ccccc3C2=O)CC1 | 40 | 11 | 3 | -5 | 3 | -40
C[C@@H]1CN([C@@H](C)CO)C(=O)c2cccc(NC(=O)Nc3ccccc3)c2O[C@@H]1CN(C)S(=O)(=O)c1ccc(F)cc1 | / | / | 74* | / | 9 | /
CCOc1ccc(OCC)c(NC(=O)CSCC(=O)O)c1 | 12 | 0 | / | 5 | / | -13
CC(C)S(=O)(=O)c1ccc(C(=O)Nc2ccc(F)cc2F)cn1 | -13 | -2 | / | 4 | / | 9
O=C(CN1CCOCC1)Nc1ccc(C2CCCCC2)cc1 | -41 | 31* | -46 | -35 | 34 | 42
Cc1noc(C)c1S(=O)(=O)Nc1ccc2c(c1)CC(=O)N([C@@H](C)CO)C[C@H](C)[C@@H](CN(C)Cc1ccc(Cl)c(Cl)c1)O2 | / | / | 79* | / | 5 | /
O=C(c1ccc(Cl)cc1)N1CCN(c2ccnc3cc(Cl)ccc23)CC1 | 11 | -3 | / | 50* | / | -9
O=C(N/N=C/c1ccccc1)c1cc(-c2ccc3c(c2)OCO3)n[nH]1 | -8 | -7 | -2 | -11 | 49* | 12
Nc1nnc(N)c2ccccc12 | 2 | 0 | / | -3 | / | -4
Cc1c(Cl)cccc1Nc1nc(N)nc(CSCCO)n1 | 11 | / | / | 0 | / | -11
Cc1cc(NC(=O)COC(=O)c2c(C)nn(-c3ccccc3)c2C)no1 | 14 | 1 | / | 3 | / | -12
COc1ccccc1N1CCN(Cc2ccc(-c3ccccc3[N+](=O)[O-])o2)CC1 | 5 | 0 | 6 | -6 | -3 | /
O=C1c2ccccc2C(=O)N1OCc1ccc(Cl)cc1 | 5 | / | 68* | 0 | 1 | -2
CCCC(/C=C/c1ccc(OC(C)=O)cc1)=C1/c2ccccc2C(=O)N1c1ccccc1 | 18 | 3 | 2 | 1 | 3 | -18
COc1ccc(N2CCN(C(=O)c3cc4c(s3)-c3ccccc3S(=O)(=O)C4)CC2)cc1 | 7 | 2 | -11 | 10 | 11 | -7
O=C(COC(=O)C1CC2C=CC1C2)NCc1ccco1 (stereo not drawn) | 0 | / | 101* | -1 | -5 | -3
COC(=O)c1sccc1-c1ccc(C(=O)Nc2ccccc2)o1 | -72 | / | 4 | -72 | 74* | 76
O=C(CN1C(=O)CCS(=O)(=O)c2ccccc21)NCc1ccccc1 | -6 | / | 72* | -4 | -4 | 4
O=C(O)c1ccc(NNC(=S)Nc2cc(C(F)(F)F)ccc2Cl)cc1 | / | 7 | -47 | -25 | 54* | /
